From PubChem BioAssay AID1159580 (chemical genetic matrix, 2015)
About 2,000 (36%) of roughly 5,500 compounds were called active. Inconclusive results (about 18%) are left out. No stated cut-off is given here; in the data, active means normalized growth mostly below about 0.91 (no sharp cut-off); inconclusive means no clear call, values can overlap the other calls; inactive means mostly above about 0.92. This is one part of the list.

Assay: chemical genetic growth profiling, strain panel (AID 1159580);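 further: tested at 20 µM; growth read once vehicle control cultures reached saturation at 30 °C; 1 = growth at the plate median or of vehicle wells; lower values mean less growth of the strain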
Conditions: growth OD

Measured: normalized growth

CC(CCC(=O)O)[C@H]1CCC2C3CC[C@@H]4CCCC[C@]4(C)C3CC[C@@]21C (some centres undefined)
inactive: S. cerevisiae deletion strains, locus YJR043C, strain POL32, active compounds read low 1.02 | S. cerevisiae deletion strains, locus YJR066W, strain TOR1, active compounds read low 1.06 | S. cerevisiae deletion strains, locus YJR075W, strain HOC1, active compounds read low 0.999 | S. cerevisiae deletion strains, locus YKL009W, strain mrt4, active compounds read low 0.95 | S. cerevisiae deletion strains, locus YKL068W, active compounds read low 0.989 | S. cerevisiae deletion strains, locus YKL085W, strain MDH1 (second series), active compounds read low 0.986 | S. cerevisiae deletion strains, locus YKL085W, strain MDH1, active compounds read low 0.986 | S. cerevisiae deletion strains, locus YKL160W, strain elf1, active compounds read low 1.02 | S. cerevisiae deletion strains, locus YKL190W, strain CNB1, active compounds read low 0.998 | S. cerevisiae deletion strains, locus YKR001C, strain vps1, active compounds read low 0.998 | S. cerevisiae deletion strains, locus YKR026C, strain gcn3, active compounds read low 1.01 | S. cerevisiae deletion strains, locus YKR091W, strain srl3, active compounds read low 1 | S. cerevisiae deletion strains, locus YLL001W, strain dnm1, active compounds read low 1.01 | S. cerevisiae deletion strains, locus YLL026W, active compounds read low 0.988 | S. cerevisiae deletion strains, locus YLL041C, strain sdh2, active compounds read low 1 | S. cerevisiae deletion strains, locus YLR027C, strain aat2, active compounds read low 0.995 | S. cerevisiae deletion strains, locus YLR039C, strain RIC1, active compounds read low 1.05 | S. cerevisiae deletion strains, locus YLR058C, strain SHM2, active compounds read low 0.999 | S. cerevisiae deletion strains, locus YLR102C, strain apc9, active compounds read low 0.984 | S. cerevisiae deletion strains, locus YLR113W, strain HOG1, active compounds read low 0.977 | S. cerevisiae deletion strains, locus YLR221C, strain rsa3, active compounds read low 1.02 | S. cerevisiae deletion strains, locus YLR258W, strain gsy2, active compounds read low 1 | S. cerevisiae deletion strains, locus YLR262C, strain YPT6 (second series), active compounds read low 1.05 | S. cerevisiae deletion strains, locus YLR262C, strain YPT6, active compounds read low 1.1 | S. cerevisiae deletion strains, locus YLR268W, strain sec22, active compounds read low 0.979 | S. cerevisiae deletion strains, locus YLR320W, strain mms22, active compounds read low 1.05 | S. cerevisiae deletion strains, locus YLR330W, strain CHS5, active compounds read low 0.999 | S. cerevisiae deletion strains, locus YLR342W, strain FKS1 (second series), active compounds read low 0.956 | S. cerevisiae deletion strains, locus YLR342W, strain FKS1, active compounds read low 1.04 | S. cerevisiae deletion strains, locus YLR357W, strain rsc2, active compounds read low 0.997 | S. cerevisiae deletion strains, locus YLR370C, strain arc18, active compounds read low 1.01 | S. cerevisiae deletion strains, locus YLR371W, strain rom2, active compounds read low 0.986 | S. cerevisiae deletion strains, locus YLR384C, strain iki3, active compounds read low 1 | S. cerevisiae deletion strains, locus YLR418C, strain cdc73, active compounds read low 0.975 | S. cerevisiae deletion strains, locus YML016C, strain PPZ1, active compounds read low 1 | S. cerevisiae deletion strains, locus YML032C, strain rad52, active compounds read low 0.992 | S. cerevisiae deletion strains, locus YML120C, strain ndi1, active compounds read low 1.01 | S. cerevisiae deletion strains, locus YML124C, strain tub3, active compounds read low 0.988 | S. cerevisiae deletion strains, locus YMR058W, strain fet3, active compounds read low 1.01 | S. cerevisiae deletion strains, locus YMR078C, strain ctf18, active compounds read low 1 | S. cerevisiae deletion strains, locus YMR125W, strain sto1, active compounds read low 1.02 | S. cerevisiae deletion strains, locus YMR129W, active compounds read low 1 | S. cerevisiae deletion strains, locus YMR205C, strain PFK2, active compounds read low 1.03 | S. cerevisiae deletion strains, locus YMR223W, strain ubp8, active compounds read low 0.994 | S. cerevisiae deletion strains, locus YMR231W, strain pep5, active compounds read low 0.998 | S. cerevisiae deletion strains, locus YMR307W, strain GAS1, active compounds read low 0.985 | S. cerevisiae deletion strains, locus YNL067W, strain RPL9B, active compounds read low 1.02 | S. cerevisiae deletion strains, locus YNL071W, strain lat1, active compounds read low 1.01 | S. cerevisiae deletion strains, locus YNL209W, strain ssb2, active compounds read low 1.02 | S. cerevisiae deletion strains, locus YNL233W, strain BNI4, active compounds read low 1.01 | S. cerevisiae deletion strains, locus YNL248C, strain rpa49, active compounds read low 1.01 | S. cerevisiae deletion strains, locus YNL250W, strain rad50, active compounds read low 0.982 | S. cerevisiae deletion strains, locus YNL271C, strain bni1, active compounds read low 0.986 | S. cerevisiae deletion strains, locus YNL298W, strain CLA4, active compounds read low 0.981 | S. cerevisiae deletion strains, locus YNL307C, strain MCK1, active compounds read low 0.987 | S. cerevisiae deletion strains, locus YNL322C, strain KRE1 (second series), active compounds read low 1.01 | S. cerevisiae deletion strains, locus YNL322C, strain KRE1, active compounds read low 0.997 | S. cerevisiae deletion strains, locus YNR049C, strain mso1, active compounds read low 0.998 | S. cerevisiae deletion strains, locus YNR052C, strain pop2, active compounds read low 0.985 | S. cerevisiae deletion strains, locus YOL012C, strain htz1 1.54 | S. cerevisiae deletion strains, locus YOL147C, strain pex11, active compounds read low 0.993 | S. cerevisiae deletion strains, locus YOR001W, strain rrp6, active compounds read low 1.02 | S. cerevisiae deletion strains, locus YOR061W, strain CKA2, active compounds read low 0.99 | S. cerevisiae deletion strains, locus YOR069W, strain VPS5, active compounds read low 0.993 | S. cerevisiae deletion strains, locus YOR070C, strain gyp1, active compounds read low 0.994 | S. cerevisiae deletion strains, locus YOR080W, strain dia2, active compounds read low 0.998 | S. cerevisiae deletion strains, locus YOR083W, strain WHI5, active compounds read low 1.02 | S. cerevisiae deletion strains, locus YOR106W, strain vam3, active compounds read low 1.02 | S. cerevisiae deletion strains, locus YOR136W, strain idh2, active compounds read low 0.986 | S. cerevisiae deletion strains, locus YOR144C, strain elg1, active compounds read low 0.992 | S. cerevisiae deletion strains, locus YOR184W, strain ser1, active compounds read low 0.992 | S. cerevisiae deletion strains, locus YOR231W, strain MKK1, active compounds read low 0.969 | S. cerevisiae deletion strains, locus YOR265W, strain rbl2, active compounds read low 1 | S. cerevisiae deletion strains, locus YOR270C, strain vph1, active compounds read low 1.01 | S. cerevisiae deletion strains, locus YOR290C, strain snf2, active compounds read low 1.01 | S. cerevisiae deletion strains, locus YOR316C, strain cot1, active compounds read low 0.985 | S. cerevisiae deletion strains, locus YPL051W, strain arl3, active compounds read low 1.01 | S. cerevisiae deletion strains, locus YPL055C, strain LGE1, active compounds read low 0.991 | S. cerevisiae deletion strains, locus YPL078C, strain atp4, active compounds read low 1.01 | S. cerevisiae deletion strains, locus YPL106C, strain sse1, active compounds read low 1.03 | S. cerevisiae deletion strains, locus YPL240C, strain hsp82, active compounds read low 0.998 | S. cerevisiae deletion strains, locus YPL256C, strain CLN2, active compounds read low 0.94 | S. cerevisiae deletion strains, locus YPR119W, strain clb2, active compounds read low 0.993 | S. cerevisiae deletion strains, locus YPR141C, strain kar3, active compounds read low 0.986 | S. cerevisiae deletion strains, locus YPR163C, strain tif3, active compounds read low 1.01 | S. cerevisiae deletion strains, locus YPR167C, strain met16, active compounds read low 0.971 | S. cerevisiae deletion strains, strain wtn01, active compounds read low 0.965 | S. cerevisiae strains, strain wild type, active compounds read low 0.995
active: S. cerevisiae deletion strains, locus YNL183C, strain NPR1, active compounds read low 1.11 [resistant]
